Experimental data published in the supplement of paper PMC6555819.

Assays:
Assay in all cases: PBM binding z-score (relative to random genomic background probes); higher = stronger binding; sequences stand for … in GC…GCGATTGACAGCGTAGAATGAAGG
[1] = test system: PPARg:RXRa IVT, anti-PPARg (NR concentration 270 nM, RXRa partner concentration 90 nM)
Summary of the method: (§1)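 On custom Agilent 4×180K arrays, double-stranded probes with 34-nt variable regions carried direct-repeat seeds, single-nucleotide variants, half-site ablations or random human genomic background. Ligand-free nuclear receptor dimers were applied for 1 h, and binding was read with antibodies against each partner (one per run). Binding z-scores come from regression-normalized fluorescence, with the random background probes as reference.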

[2] = test system: PPARg DBDmut:RXRa IVT, anti-PPARg (DBD mutation: PPARg1 K132A/R137A, NR concentration 270 nM, RXRa partner concentration 90 nM)
Summary of the method: as §1

[3] = test system: PPARg DBDmut IVT, anti-PPARg (DBD mutation: PPARg1 K132A/R137A, NR concentration 270 nM)
Summary of the method: as §1

[4] = test system: PPARg homodimer (NR concentration 180 nM)
Summary of the method: as §1

[5] = test system: PXR:RXRa (NR concentration 270 nM, RXRa partner concentration 90 nM)
Summary of the method: as §1

[6] = test system: PXR homodimer (NR concentration 270 nM)
Summary of the method: as §1

[7] = test system: RARa:RXR (NR concentration 270 nM, RXRa partner concentration 90 nM)
Summary of the method: as §1

[8] = test system: RARa homodimer (NR concentration 270 nM)
Summary of the method: as §1

[9] = test system: RARb:RXRa (NR concentration 270 nM, RXRa partner concentration 90 nM)
Summary of the method: as §1

[10] = test system: RARb homodimer (NR concentration 270 nM)
Summary of the method: as §1

| Sequence | PBM binding z-score [1] | PBM binding z-score [2] | PBM binding z-score [3] | PBM binding z-score [4] | PBM binding z-score [5] | PBM binding z-score [6] | PBM binding z-score [7] | PBM binding z-score [8] | PBM binding z-score [9] | PBM binding z-score [10] |
| --- | --- | --- | --- | --- | --- | --- | --- | --- | --- | --- |
| AATACAGGGTAACTAGGCCAGAGTAGGTACGAAT | 4.67 | 1.24 | 0.826 | 0.854 | -0.078 | 0.0219 | -0.00374 | 0.0183 | 0.804 | 0.549 |
| TCTTGTAGATCGATAGAGGTTAAGAAAGTGCGCT | 0.198 | 0.295 | 0.641 | 0.199 | 2.67 | 0.241 | 1.23 | 0.262 | 0.661 | 0.946 |
| ATCGAAAGGTCGAAGGTGAGCATACCCACCCGAA | 2.39 | 0.377 | 0.499 | 1.46 | 3.16 | 0.092 | 4.44 | 0.708 | 3.86 | 3.01 |
| CCTCGGAGGACAACAGGAGGTCATAGCTGCCAGA | 0.613 | -0.597 | -1.12 | 1.63 | 3.72 | 1.1 | 3.52 | 0.48 | 2.93 | 3.71 |
| CGTTCAAGGTCAAAGGTCAGTGAAGAGATGACGG | 6.57 | 2.57 | 1.79 | 6.36 | 7.19 | 3.57 | 8.99 | 5.48 | 5.89 | 5.42 |
| CAAACTAGTTCAAGAGGTCAAAGTCCGCTTCCCG | 2.96 | -0.123 | 0.442 | 5.22 | 5.97 | 5.56 | 6.53 | 2.22 | 4.52 | 4.85 |
| AATACAGGGTGACTAGGCCAGAGTAGGTACGAAT | 3.48 | 1.24 | 0.872 | 0.246 | 0.11 | 0.336 | 0.341 | 0.259 | 0.856 | 0.729 |
| GCTGCTAGTTCAACTGATGGTCAGCTAAAGCTCG | -0.512 | -0.37 | -1.33 | -0.347 | 0.398 | -0.4 | 0.418 | -1.04 | 1.62 | 1.21 |
| CAAACTAGGTCAAGGTCTAAGTCGGTTTGTGCCA | 8.57 | 4.39 | 3.12 | 2 | 1.67 | 0.201 | 2.3 | 0.357 | 4.24 | 3.49 |
| CCAGACAGGTGAGAAGGTAACTCAGCCTCGATTA | 0.964 | -0.28 | -0.249 | 1.03 | 0.228 | 0.138 | 0.486 | 0.698 | 0.666 | 0.841 |
| CGAACTAGGTCATTGACAGGACAGTGGATAGTAA | 7.98 | 2.72 | 1.77 | 1.39 | 1.52 | 0.501 | 2.02 | -0.303 | 3.53 | 2.83 |
| GCTTACAGGTCAAAGGTTATAGCATGAATAGAAT | 6.3 | 2.55 | 3.43 | 3.21 | 6.17 | 0.923 | 7.96 | 0.992 | 4.93 | 3.69 |
| GTTACAGGGTCAAGGCCAGAGTACGCGTATTGAT | 4.35 | 0.698 | 0.735 | 2.94 | 3.92 | 0.672 | 4.89 | 0.693 | 4.52 | 4.1 |
| TGAATGAGGTTAAATATCAGGGAACGTGGCGTCG | 2.35 | 0.916 | 0.956 | 0.766 | 1.35 | 0.413 | 1.91 | 0.347 | 2.17 | 0.735 |
| ACTTACGGGTCTACGAGGTTATAGCACGCGTATA | 0.458 | 0.196 | 0.723 | 0.507 | 1.03 | 0.544 | 1.28 | 0.676 | 0.688 | 0.753 |
| CGTACAAGGTCAAAGGTCAGTGAAGAGATGACGG | 7.09 | 2.61 | 3.6 | 5.49 | 7.22 | 2.17 | 9.15 | 4.68 | 5.95 | 5.35 |
| ACTAGTTGGTCAGCTGAGGTCACACCCAATTCGG | 2.55 | 1.1 | 0.595 | 2.35 | 5.14 | 1.25 | 4.27 | 0.354 | 3.57 | 4.33 |
| TCTTGTAGGTCAATAGAGGTTAAGAAAGTGCGCT | 7.76 | 2.66 | 2.4 | 2.69 | 5.67 | 0.719 | 4.2 | 1.13 | 4.09 | 3.81 |
| CCTACTGGTCCAAGGTCATTGATCAGTCAAAGCA | 1.68 | -0.223 | -0.605 | 3.61 | 4.18 | 2.61 | 4.13 | 1.23 | 3.33 | 3.76 |

| Sequence | PBM binding z-score [1] | PBM binding z-score [2] | PBM binding z-score [3] | PBM binding z-score [4] | PBM binding z-score [5] | PBM binding z-score [6] | PBM binding z-score [7] | PBM binding z-score [8] | PBM binding z-score [9] | PBM binding z-score [10] |
| --- | --- | --- | --- | --- | --- | --- | --- | --- | --- | --- |
| TCTAGTTGGTCTAAGGTCACACACTCGAAATGCG | 3.51 | 1.67 | 1.64 | 4.05 | 4.79 | 2.22 | 5.04 | 2.5 | 3.76 | 4.29 |
| AGTCAAAGTTCATCTAGGTAACATAAGATATGCT | 3.9 | 1.75 | 1.67 | 2.88 | 5.28 | 6.9 | 4.2 | 1.96 | 4.94 | 3.71 |
| CGTCCAAGGTCATAGGGGGTCAGTGAAGACAGAT | 5.56 | 5.09 | 6.03 | 6.75 | 6.98 | 6.58 | 7.02 | 4.01 | 5.56 | 5.51 |
| TTGCCAAGGTGAAAGGTCGTTGATGCACGCCTTG | 4.55 | -0.0211 | -0.745 | 1.54 | 4 | -0.137 | 5.68 | -0.379 | 3.06 | 2.56 |
| CCTACTCGGCCAAAAAGGTCATTGATGCCGATAA | 2.03 | -0.62 | -0.0585 | 3.26 | 4.83 | 3.27 | 4.83 | 1.71 | 4.07 | 4.59 |
| CGAACTACGTCATCCAGGACAGTGAATACATTGA | 0.155 | 0.664 | 1.1 | 0.384 | -0.0551 | 0.144 | 0.358 | 0.377 | -0.0115 | -0.0588 |
| ATATGTAGGTTATCGGGTCATACAGTTTGCGCAT | 7.62 | 3.33 | 1.78 | 2.48 | 3.54 | 2.74 | 4 | 1.32 | 2.75 | 3.17 |
| CCTACTGGGCCAAAAAGGTCATTGATGCCGATAA | 3.76 | -0.582 | -0.854 | 3.07 | 4.63 | 3.96 | 4.97 | 0.857 | 3.97 | 4.43 |
| GCTGCTAGGTCAACTGATGGTCACCTAAAGCTCG | 4.59 | -0.0462 | -0.599 | 1.66 | 2.06 | -0.358 | 3.26 | 0.182 | 4.24 | 3.93 |
| AGAATGAGGTCAAGATCAGGGAAACAGAATACAT | 6.55 | 2.94 | 2.9 | 3.03 | 4.67 | 1.43 | 5.28 | 1.39 | 5.21 | 3.8 |
| ACTCGGTGGACAAAGGTCAGAGCTACGCCAGTGA | 3.04 | -0.478 | -0.742 | 2 | 3.37 | -0.0874 | 4.02 | 0.366 | 3.96 | 4.06 |
| AATAAAGGGTCATCGTAGGCCAGAGTACGCACAG | 4.41 | 1.5 | 1.46 | 5.38 | 5.11 | 1.02 | 5.67 | 3.37 | 5.11 | 4.11 |
| CGAACTAGGTCATTGACAGGACAATGAATAGTAA | 8.41 | 3.96 | 1.94 | 1.77 | 2.07 | 0.487 | 2.45 | 0.188 | 3.77 | 2.88 |
| ATCGAAAGGTCCACGAGGTGAGTATACACCGTTT | 0.791 | 0.466 | 0.248 | 0.167 | 0.264 | -0.268 | 0.714 | 0.24 | 1.66 | 1.2 |
| CAAACTAGGTCACAAAAGGTCAAAGTCGAATGAC | 8.79 | 3.52 | 2.98 | 6.01 | 6.68 | 3.59 | 7.57 | 3.85 | 5.37 | 5.82 |
| TAGCCTAGGGCATTCAGGGGCCAGTATAGAAAGC | 0.75 | -0.631 | -1.01 | -0.114 | -0.0151 | -0.113 | 0.405 | -0.803 | 1.42 | 1.35 |
| TCTAGTTGGTCACGGAGGGCACACACGACGGGTA | 2.85 | 0.649 | 0.752 | 1.2 | 1.11 | 0.255 | 1.01 | 0.42 | 2.35 | 2.28 |
| ACTCGGAGGACAAAGGTCAGGGCTACGCCAGTGA | 3.76 | 0.115 | -0.434 | 4.95 | 4.18 | 0.463 | 5.81 | 1.53 | 4.69 | 4.65 |
| AGAATGAGGTCACCAAAGATCAGGGAAACGCTTG | 7.35 | 1.62 | 0.808 | 3.69 | 5.47 | 1.12 | 5.82 | 1.69 | 5.43 | 4.08 |
